“And” between values parts separate entries of the source, which are not always exact repeats. Equal values may be shown once. In all, about 5,500 compounds went through this assay and about 2,000 (36%) were called active. About 18% were inconclusive and are not listed. Cut-off read from the data, not from the text of the source: active = normalized growth mostly below about 0.91 (no sharp cut-off); inconclusive = no clear call, values can overlap the other calls; inactive = mostly above about 0.92. This is one part of the list.
Assay: chemical genetic growth profiling, strain panel (AID 1159580);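 note: tested at 20 µM; growth read once vehicle control cultures reached saturation at 30 °C; 1 = growth at the plate median or of vehicle wells; lower values mean less growth of the strain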
Conditions: S. cerevisiae deletion strains, growth OD

Measured: normalized growth

C/C=C(\C)C(=O)O[C@H]1C[C@@H](OC(C)=O)[C@@]2(C(=O)OC)CO[C@@H]3C2[C@]12CO[C@](O)(C(=O)OC)[C@H]2[C@](C)(C12O[C@@]1(C)[C@H]1C[C@@H]2OC2OC=C[C@@]21O)[C@@H]3O (stereo partly specified)
inactive: locus YAL013W, strain DEP1, active compounds read low 0.99 | locus YAL021C, strain ccr4, active compounds read low 1 | locus YAL026C, strain drs2, active compounds read low 0.982 | locus YAL030W, strain snc1, active compounds read low 0.976 | locus YBL061C, strain skt5, active compounds read low 0.978 | locus YBR009C, strain hhf1, active compounds read low 0.977 | locus YBR021W, strain FUR4, active compounds read low 0.997 | locus YBR023C, strain chs3, active compounds read low 0.985 | locus YBR171W, strain sec66, active compounds read low 0.98 | locus YBR229C, strain ROT2, active compounds read low 0.99 | locus YBR231C, strain swc5, active compounds read low 0.991 | locus YBR279W, strain paf1, active compounds read low 0.992 | locus YCL011C, strain gbp2, active compounds read low 0.978 | locus YCL016C, strain dcc1, active compounds read low 0.964 | locus YCL029C, strain bik1, active compounds read low 0.955 | locus YCL061C, strain MRC1, active compounds read low 0.986 | locus YCL069W, strain vba3, active compounds read low 0.974 | locus YCR088W, strain abp1, active compounds read low 0.986 | locus YDL005C, strain med2, active compounds read low 0.963 | locus YDL040C, strain nat1, active compounds read low 0.973 | locus YDL074C, strain BRE1, active compounds read low 0.964 | locus YDL101C, strain DUN1, active compounds read low 0.977 | locus YDL134C, strain PPH21, active compounds read low 0.99 | locus YDL185W, strain tfp1, active compounds read low 0.978 | locus YDL192W, strain arf1, active compounds read low 0.986 | locus YDR001C, strain nth1, active compounds read low 0.97 | locus YDR069C, strain doa4, active compounds read low 0.969 | locus YDR101C, strain arx1, active compounds read low 0.975 | locus YDR137W, strain rgp1, active compounds read low 0.984 | locus YDR150W, strain NUM1, active compounds read low 1 | locus YDR159W, strain sac3, active compounds read low 0.994 | locus YDR162C, strain NBP2, active compounds read low 1 | locus YDR195W, strain ref2 0.938 | locus YDR297W, strain sur2, active compounds read low 0.975 | locus YDR318W, strain mcm21, active compounds read low 0.977 | locus YDR334W, strain swr1, active compounds read low 0.973 | locus YDR335W, strain msn5, active compounds read low 0.981 | locus YDR388W, active compounds read low 0.985 | locus YDR392W, strain spt3, active compounds read low 0.969 | locus YDR502C, strain sam2, active compounds read low 0.992 | locus YEL003W, strain gim4, active compounds read low 1 | locus YEL037C, strain rad23, active compounds read low 0.977 | locus YEL061C, strain CIN8 (second series), active compounds read low 0.973 | locus YEL061C, strain CIN8, active compounds read low 0.995 | locus YER015W, strain faa2, active compounds read low 0.987 | locus YER016W, strain bim1, active compounds read low 0.977 | locus YER110C, active compounds read low 0.971 | locus YER111C, strain swi4, active compounds read low 0.983 | locus YER155C, strain BEM2 (second series), active compounds read low 0.981 | locus YER155C, strain BEM2, active compounds read low 0.997 | locus YER167W, strain BCK2, active compounds read low 1 | locus YFR010W, strain ubp6, active compounds read low 0.979 | locus YGL078C, strain dbp3, active compounds read low 0.995 | locus YGL086W, strain mad1, active compounds read low 1 | locus YGL167C, strain pmr1, active compounds read low 0.97 | locus YGL173C, strain kem1, active compounds read low 0.982 | locus YGL227W, strain vid30, active compounds read low 0.99 | locus YGL240W, strain doc1, active compounds read low 1 | locus YGL248W, strain PDE1, active compounds read low 0.99 | locus YGL253W, strain hxk2, active compounds read low 0.986 | locus YGR078C, strain PAC10, active compounds read low 0.997 | locus YGR135W, strain pre9, active compounds read low 0.971 | locus YGR229C, strain SMI1, active compounds read low 1.01 | locus YGR252W, strain gcn5, active compounds read low 1.03 | locus YHR013C, strain ard1, active compounds read low 0.964 | locus YHR027C, strain rpn1, active compounds read low 0.965 | locus YHR030C, strain SLT2, active compounds read low 0.989 and 0.98 | locus YHR079C, strain IRE1 (second series), active compounds read low 0.969 | locus YHR079C, strain IRE1, active compounds read low 0.991 | locus YHR094C, strain hxt1, active compounds read low 0.985 | locus YHR129C, strain ARP1, active compounds read low 0.992 | locus YHR142W, strain chs7, active compounds read low 0.974 | locus YHR200W, strain rpn10, active compounds read low 0.987 | locus YIL066C, strain RNR3, active compounds read low 0.99 | locus YIL073C, strain SPO22, active compounds read low 0.994 | locus YIL125W, strain kgd1, active compounds read low 0.995 | locus YIR030C, strain dcg1, active compounds read low 0.997 | locus YJL092W, strain hpr5, active compounds read low 0.981 | locus YJL095W, strain BCK1 (second series), active compounds read low 0.983 | locus YJL095W, strain BCK1, active compounds read low 0.98 and 0.993 | locus YJL115W, strain asf1, active compounds read low 0.963 | locus YJL129C, strain trk1, active compounds read low 0.978 | locus YJL134W, strain LCB3, active compounds read low 0.991 | locus YJL154C, strain vps35, active compounds read low 0.969 | locus YJL164C, strain tpk1, active compounds read low 0.969 | locus YJL166W, strain qcr8, active compounds read low 0.99 | locus YJL168C, strain set2, active compounds read low 0.978 | locus YJL187C, strain SWE1 (second series), active compounds read low 0.978 | locus YJL187C, strain SWE1, active compounds read low 0.982 | locus YJR043C, strain POL32, active compounds read low 0.996 | locus YJR066W, strain TOR1, active compounds read low 0.933

Reference: PubChem BioAssay AID1159580 (chemical genetic matrix, 2015)
